Among the test systems are SR leukemia; RPMI-8226 leukemia; OVCAR-8 ovarian; OVCAR-5 ovarian; OVCAR-4 ovarian; SK-OV-3 ovarian; IGROV1 ovarian; OVCAR-3 ovarian; HS 578T breast; NCI/ADR-RES ovarian.
What all share (experiment): NCI-60 one-dose screen, 48 h (100 = growth as untreated, 0 = no growth, -100 = all killed)
What all share (conditions): 10 µM unless noted

The panel holds about 83,000 compounds, 20% with a hit somewhere; the sample as a whole holds those more often.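 Results are percent growth after 48 hours of single-concentration exposure. 100 means growth as in untreated cells, lower positive values show inhibition; negative values down to -100 show cell death.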 Values without a mark were called inactive. The source made the active and inactive calls. The calls were made as follows: active = growth percent below 10; inactive = the rest.

As for `O=C(c1ccc(Cl)cc1)N1CCCCC1`, the growth in the assay on SR leukemia was 96.9%; with RPMI-8226 leukemia it was 102%; in the assay on OVCAR-8 ovarian, 106%; in the assay with OVCAR-5 ovarian, 102%; in the assay on OVCAR-4 ovarian it was 113%; in the assay on SK-OV-3 ovarian it was 105%. Also, the growth with IGROV1 ovarian is 105%; with OVCAR-3 ovarian, 112%; with HS 578T breast it was 23.2%; with NCI/ADR-RES ovarian, 102%.

With `C=C(C)COc1ccc(C(C)(C)C)cc1`, the growth in the assay with SR leukemia was 96.3%; in the assay with RPMI-8226 leukemia, 104%; in the assay with OVCAR-8 ovarian, 95.4%; in the assay with OVCAR-5 ovarian it was 106%; in the assay with OVCAR-4 ovarian, 103%; in the assay on SK-OV-3 ovarian, 95.9%. In addition, the growth is 112% in the assay on IGROV1 ovarian, 102% in the assay on OVCAR-3 ovarian, 90.1% in the assay on HS 578T breast and 107% with NCI/ADR-RES ovarian.

Turning to `COc1nc(Nc2cccc(C(F)(F)F)c2)nc(OC)n1`, the growth is 95% with SR leukemia; 94.7% with RPMI-8226 leukemia; 96% in the assay with OVCAR-8 ovarian; 116% in the assay on OVCAR-5 ovarian; 105% with OVCAR-4 ovarian; 97.9% in the assay on SK-OV-3 ovarian. In addition, the growth is 93.1% with IGROV1 ovarian, 103% in the assay with OVCAR-3 ovarian, 98.6% with HS 578T breast and 104% in the assay with NCI/ADR-RES ovarian.

On to `OCCc1ccc(Cl)cc1`, for which the growth is 94.6% in the assay on SR leukemia; 101% in the assay on RPMI-8226 leukemia; 98.7% in the assay with OVCAR-8 ovarian; 97.8% in the assay on OVCAR-5 ovarian; 103% in the assay with OVCAR-4 ovarian; 100% with SK-OV-3 ovarian. Moreover, the growth was 104% with IGROV1 ovarian, 105% in the assay on OVCAR-3 ovarian, 95% in the assay with HS 578T breast and 107% with NCI/ADR-RES ovarian.

For `C/C(=N\O)c1ccccn1`, the growth in the assay on SR leukemia was 94.5%; with RPMI-8226 leukemia it was 102%; in the assay on OVCAR-8 ovarian, 97.7%; with OVCAR-5 ovarian, 106%; in the assay on OVCAR-4 ovarian, 97.3%; in the assay with SK-OV-3 ovarian it was 109%. Moreover, the growth with IGROV1 ovarian is 110%; in the assay with OVCAR-3 ovarian, 106%; in the assay with HS 578T breast, 95.5%; in the assay with NCI/ADR-RES ovarian, 100%.

As for `CC1(C)CC(=O)C=C(N)C1`, the growth in the assay on SR leukemia is 108%; in the assay with RPMI-8226 leukemia it was 178%; in the assay with OVCAR-8 ovarian it was 97.1%; with OVCAR-5 ovarian, 89.3%; in the assay on OVCAR-4 ovarian it was 91.7%; in the assay with SK-OV-3 ovarian, 145%. Moreover, the growth in the assay on IGROV1 ovarian was 101%; in the assay on OVCAR-3 ovarian it was 106%; in the assay with HS 578T breast, 77.9%; in the assay with NCI/ADR-RES ovarian, 83.4%.

For `Cc1ccc(Cc2ccc(C)cc2)cc1`, the growth is 102% in the assay on SR leukemia; 106% in the assay on RPMI-8226 leukemia; 102% in the assay with OVCAR-8 ovarian; 99.1% in the assay with OVCAR-5 ovarian; 109% in the assay on OVCAR-4 ovarian; 97.2% with SK-OV-3 ovarian. For the same compound, the growth is 103% with IGROV1 ovarian, 116% in the assay on OVCAR-3 ovarian, 105% in the assay on HS 578T breast and 108% with NCI/ADR-RES ovarian.

For `O=C(Nc1c(Cl)cc(Cl)cc1Cl)ON=C1CCCCC1`, the growth is 98.4% in the assay with SR leukemia; 105% with RPMI-8226 leukemia; 104% with OVCAR-8 ovarian; 96.4% in the assay on OVCAR-5 ovarian; 108% in the assay with OVCAR-4 ovarian; 114% with SK-OV-3 ovarian. The growth was 109% in the assay with IGROV1 ovarian, 105% in the assay with OVCAR-3 ovarian, 99.3% in the assay with HS 578T breast and 109% in the assay on NCI/ADR-RES ovarian.

With `O=C(c1cccc(C(=O)c2ccc3c4c(cccc24)C(=O)N(c2ccccc2)C3=O)c1)c1ccc2c3c(cccc13)C(=O)N(c1ccccc1)C2=O`, the growth in the assay on SR leukemia was 57.4%; with RPMI-8226 leukemia it was 72.4%; in the assay on OVCAR-8 ovarian, 88.8%; in the assay with OVCAR-5 ovarian, 111%; with OVCAR-4 ovarian, 77.4%; with SK-OV-3 ovarian it was 102%. For the same compound, the growth in the assay on IGROV1 ovarian is 104%; in the assay with OVCAR-3 ovarian, 98.8%; with HS 578T breast it was 97.6%; with NCI/ADR-RES ovarian it was 96.9%.

Turning to `Cc1onc(-c2ccccc2Cl)c1C(=O)Cl`, the growth in the assay with SR leukemia was 83.8%; with RPMI-8226 leukemia, 99.9%; with OVCAR-8 ovarian, 95.4%; in the assay on OVCAR-5 ovarian, 103%; with OVCAR-4 ovarian, 98%; with SK-OV-3 ovarian, 99%. In addition, the growth in the assay with IGROV1 ovarian is 117%; in the assay with OVCAR-3 ovarian, 127%; in the assay on HS 578T breast it was 102%; in the assay on NCI/ADR-RES ovarian, 105%.

Regarding `O=C(O)c1cccc(-n2ncc(Cl)c(Cl)c2=O)c1`, the growth with SR leukemia is 102%; in the assay with RPMI-8226 leukemia it was 93.8%; with OVCAR-8 ovarian, 107%; with OVCAR-5 ovarian, 106%; in the assay with OVCAR-4 ovarian, 91.1%; in the assay on SK-OV-3 ovarian, 106%. The growth in the assay on IGROV1 ovarian was 130%; in the assay with OVCAR-3 ovarian it was 118%; in the assay with HS 578T breast, 98.3%; in the assay with NCI/ADR-RES ovarian it was 110%.

For the compound `Clc1ccc(-c2noc(/C=C\c3ccccc3)n2)cc1`, the growth was 97.8% in the assay on SR leukemia; 110% in the assay with RPMI-8226 leukemia; 98.7% in the assay with OVCAR-8 ovarian; 99.6% with OVCAR-5 ovarian; 102% with OVCAR-4 ovarian; 95.1% in the assay on SK-OV-3 ovarian. Besides, the growth in the assay with IGROV1 ovarian is 96.3%; with OVCAR-3 ovarian, 102%; in the assay with HS 578T breast it was 119%; in the assay with NCI/ADR-RES ovarian, 108%.

`CC(=O)C[n+]1ccc(C)cc1Sc1ccccc1C`: the growth is 130% in the assay with SR leukemia; 98.6% in the assay with RPMI-8226 leukemia; 88.7% in the assay on OVCAR-8 ovarian; 90% in the assay on OVCAR-5 ovarian; 100% in the assay with OVCAR-4 ovarian; 108% in the assay with SK-OV-3 ovarian. Besides, the growth with IGROV1 ovarian is 120%; with OVCAR-3 ovarian, 102%; in the assay on HS 578T breast it was 95.7%; with NCI/ADR-RES ovarian, 101%.

With `CCCCOC(=O)c1ccc(NC(=O)CCl)cc1`, the growth in the assay on SR leukemia is -30.8% (active); in the assay with RPMI-8226 leukemia, 19.5%; with OVCAR-8 ovarian, 42.2%; in the assay with OVCAR-5 ovarian it was 101%; in the assay on OVCAR-4 ovarian, -53% (active); with SK-OV-3 ovarian, 105%. The growth was -49.5% (active) in the assay with IGROV1 ovarian, -83.5% (active) in the assay on OVCAR-3 ovarian, 79.9% in the assay with HS 578T breast and 65.2% in the assay with NCI/ADR-RES ovarian.

Turning to `NNc1ncnc2c1ncn2C1OC(CO)C(O)C1O` (stereo not given), the growth was 17.5% in the assay on SR leukemia; 51.8% in the assay with RPMI-8226 leukemia; 25.6% in the assay on OVCAR-8 ovarian; 54.7% in the assay on OVCAR-5 ovarian; 45% with OVCAR-4 ovarian; 2.11% (active) in the assay on SK-OV-3 ovarian. In addition, the growth in the assay on IGROV1 ovarian was 66.7%; in the assay on OVCAR-3 ovarian, 9.24% (active); with HS 578T breast, 53%; in the assay on NCI/ADR-RES ovarian, 24.3%.

(Values after PubChem BioAssay (NCI).)
